From PubChem
A selection: hits, their analogues and other compounds. The true share with any hit is near 15%.
HCMV antiviral – blocks human cytomegalovirus replication; HFF cells, HCMV-luciferase reporter, 72 h; hits give low values; activity change, negative = inhibition, % at 57.5 µM; 410,000 tested, 4.5% active; in the data active = activity change below about -60%; inconclusive = no clear call, values can overlap the other calls; inactive = above about -39%; note: % is set by controls: 0 for no effect and ±100 for the full control effect
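Cell-based, HFFs, 1000 cells/well, 16 h 37C; cpds in DMSO + HCMV-luc, MOI 1 PFU/cell; 72 h 37C; OneGlo luminescence after 5 min RT; norm. to buffer vs Salinomycin 10uM.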
Pf growth 48h – inhibits P. falciparum growth in the first generation, 48 h; P. falciparum luciferase growth in erythrocytes, 48 h; Potency, µM (series often up to 28.7 µM), for the others: top-dose activity change, negative = inhibition, usual class: inhibitors; 310,000 tested, 5.9% active; AID 504832; note: potency is the fitted concentration of half-maximal effect; % is set by controls: 0 for no effect and ±100 for the full control effect
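First compound was added to culture medium, then infected red cells at 0.1% parasitemia and 2% hematocrit (final). After incubation at 37 C under 5% CO2, luciferase detection reagent was dispensed and light output recorded.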
HCV inh – HCV inhibition; Huh7.5.1 HCVcc-Cre infection, luciferase reporter, 44 h; Potency, µM (series often up to 41.8 µM), for inactives: at the top dose activity change, negative = inhibition, usual class: inhibitors; 340,000 tested, 3.4% active; AID 651820; note: potency is the fitted concentration of half-maximal effect; % is set by controls: 0 for no effect and ±100 for the full control effect
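Antiviral activity was scored by luciferase reporter output from cells infected with HCVcc-Cre (~0.5 moi) in presence of compound, 44 h infection period, cells seeded 1,000/well 4 h prior.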
SARS PLP yeast – SARS-CoV PLP inhibition in yeast; S. cerevisiae expressing SARS-CoV PLpro, growth rescue; Potency, µM (titrated, usually from 32.9 µM), for inactives: top-dose activity, positive = growth rescue, actives largely listed as activators; 330,000 tested, 0.19% active; AID 485353; calls by dose curve; note: potency is the fitted concentration of half-maximal effect; 0% is about no effect; nearly all actives have a fitted effect of over 55% in size
Pf growth 96h – inhibits malaria parasite growth, 96 h; P. falciparum luciferase reporter growth, 96 h; Potency, µM (highest dose often 28.7 µM), without a hit: top-dose activity change, negative = inhibition, usual class: inhibitors; 320,000 tested, 6.9% active; AID 504834; note: potency is the fitted concentration of half-maximal effect; % is set by controls: 0 for no effect and ±100 for the full control effect
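Two-generation exposure (96 h) targets delayed-death phenotype. Reporter parasites carrying integrated firefly luciferase, in red cells at 2% hematocrit and 0.05% parasitemia final, kept at 37 C, 5% CO2; luminescence loss indicates inhibition.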
Sm TGR inh – inhibitors of Schistosoma mansoni thioredoxin glutathione reductase. AID 485364. Potency, µM (highest dose often 114 µM), for the others: at the highest dose activity change, negative = inhibition, hits mostly inhibitors. 360,000 tested, 3% active. purified TGR, DTNB reduction, TNB absorbance 405 nm. Q962Y6; note: potency is the fitted concentration of half-maximal effect; % is set by controls: 0 for no effect and ±100 for the full control effect; nearly all actives have a fitted effect of over 60% in size
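Kinetic colorimetric format: TGR-catalysed, NADPH-driven DTNB reduction monitored via TNB absorbance. Enzyme dispensed at 20 nM; compound exposure 15 min at room temperature before reaction start.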
Active calls of the source: *; ! = not confirmed by another sample. Unless noted, calls come from the whole dose curve; as a rule, active = well fitted curve in the direction sought with a large enough effect; inconclusive = small, poorly fitted or top-dose-only effect, or another doubt; inactive = no such curve, though single readings can be large; an effect the other way counts as inactive or inconclusive.

`COc1ccc(Cn2cnc3cnc(Nc4ccc(C(=O)N(C)C)cc4)cc32)cc1OC` gave HCMV antiviral 2.
CCOc1ccc2c(c1)c(=O)c(C(=O)c1ccc(CC)cc1)cn2CC(=O)Nc1ccc2c(c1)OCCO2 was read as HCMV antiviral 1 and Sm TGR inh 4%.
Screening NNC(=O)[C@H](Cc1ccccc1)NC(=O)Nc1ccc2c(c1)OCCO2 returned HCMV antiviral 26, Pf growth 48h 9.3µM*, HCV inh 5%, SARS PLP yeast -1%, Pf growth 96h inconclusive and Sm TGR inh 17%.
`Cc1ccc2onc(CC(=O)Nc3ccc(C(C)C)cc3)c2c1` gave HCMV antiviral -7 and Sm TGR inh 4%.
`COc1cccc(/C=C/C(=O)c2ccc(NS(=O)(=O)c3ccc(C)cc3)cc2)c1` gave HCMV antiviral -70*, Pf growth 48h -28%, HCV inh inconclusive, SARS PLP yeast 6%, Pf growth 96h inconclusive and Sm TGR inh -4%.
For Cc1ccc(NC(=O)C(C)Sc2nnc(C)n2CC2CCCO2)cc1 (stereo not given) the results were HCMV antiviral -71*, Pf growth 48h 2%, HCV inh 11%, SARS PLP yeast 26%, Pf growth 96h -14% and Sm TGR inh 7%.
For Nc1nc(Nc2ccccc2F)nc(N2CCCC2)c1[N+](=O)[O-] the results were HCMV antiviral 58, Pf growth 48h 100%, HCV inh 8.9µM*, SARS PLP yeast -2%, Pf growth 96h 127% and Sm TGR inh -2%.
For COC(=O)Nc1ccc([N+](=O)[O-])cc1OC the results were HCMV antiviral -6, Pf growth 48h 26%, HCV inh 1%, SARS PLP yeast 0%, Pf growth 96h inactive and Sm TGR inh -4%.
For CC(O)(c1ccccc1)c1nc(/C=C/c2ccccc2)cs1 (stereo not given) the results were HCMV antiviral -8.
Cc1[nH]n(-c2ccc(Br)cc2)c(=O)c1/C=N/NC(=O)c1ccccc1 was read as HCMV antiviral -98*, Pf growth 48h inconclusive, HCV inh inconclusive, SARS PLP yeast 1%, Pf growth 96h inconclusive and Sm TGR inh -5%.
For CCN(CC)S(=O)(=O)c1ccc2[nH]cc(C(=O)NCCN3CCCCC3C)c(=O)c2c1 (stereo not given) the results were HCMV antiviral 6, Pf growth 48h 4.1µM*, HCV inh 9%, SARS PLP yeast -1% and Sm TGR inh 0%.
For CCCC(=O)NC(c1ccc(OC)c(OC)c1)c1c(O)ccc2ccccc12 (stereo not given) the results were HCMV antiviral 45, Pf growth 48h inconclusive, SARS PLP yeast -3%, Pf growth 96h inconclusive and Sm TGR inh -5%.
COC(=O)C1C=CC(OC2OC(COC(C)=O)C(OC(C)=O)C(OC(C)=O)C2OC(C)=O)n2c(=O)n(-c3ccccc3)c(=O)n21 (stereo not given) was read as HCMV antiviral -98* and HCV inh 10µM*.
Screening Cc1ccc2nc(Cl)c3cc(C(=O)NC4CCCCC4)sc3c2c1 returned HCMV antiviral -9 and Sm TGR inh -4%.
Screening CC(C)c1ccccc1OCC(O)CN1CCN(S(=O)(=O)c2ccc([N+](=O)[O-])cc2)CC1 (stereo not given) returned HCMV antiviral 23, Pf growth 48h 3.7µM*, HCV inh 13µM*, SARS PLP yeast -4%, Pf growth 96h 2.6µM* and Sm TGR inh -6%.
For COc1ccccc1CNC(=O)CN(c1ccccc1OC)S(C)(=O)=O the results were HCMV antiviral -17 and Sm TGR inh -12%.
CN(Cc1ccccc1)C(=O)c1[nH]cnc1C(=O)N[C@@H](CCCCNC(=O)OC(C)(C)C)C(=O)OC(C)(C)C was read as Pf growth 48h inconclusive, HCV inh -5%, SARS PLP yeast -1%, Pf growth 96h 8.3µM* and Sm TGR inh -1%.
For O=C(Nc1cccs1)Nc1c(F)c(F)cc(F)c1F the results were HCMV antiviral 8, Pf growth 48h inconclusive, HCV inh 32%, SARS PLP yeast 14%, Pf growth 96h 4.7µM* and Sm TGR inh -14%.
For CCN1c2cc(C)ccc2-n2cccc2C12CCN(C(=O)Nc1cc(OC)c(OC)c(OC)c1)CC2 the results were HCMV antiviral 32 and Sm TGR inh 3%.
`CCN(CC)CCOc1ccc(C(O)(Cc2ccc(Cl)cc2)c2ccc(C)cc2)cc1` (stereo not given) gave Pf growth 48h 13µM* and Pf growth 96h 9.5µM*.
COC(=O)c1ccc(/C=C2\SC(=S)N(CCCC(=O)N3CCOCC3)C2=O)cc1 was read as HCMV antiviral -11 and HCV inh 4%.
`Cc1ccc(NC2CCCN(C(=O)CCc3ccncc3)C2)cc1C` (stereo not given) gave Pf growth 48h -7%, HCV inh 2%, SARS PLP yeast -13%, Pf growth 96h -13% and Sm TGR inh -28%.
For COc1ccccc1NC(=O)CSc1ccc(-c2ccccn2)nn1 the results were HCMV antiviral -101*!, Pf growth 48h inconclusive, HCV inh inconclusive, SARS PLP yeast -19%, Pf growth 96h inconclusive and Sm TGR inh -1%.
Screening CCC(=O)N(C1=C(NC)C(=O)c2ccccc2C1=O)C(C)C returned HCMV antiviral -78*, Pf growth 48h inconclusive, HCV inh inconclusive, SARS PLP yeast 0%, Pf growth 96h inconclusive and Sm TGR inh -3%.
`CCc1ccccc1NC(=O)CSc1nc2n[nH]c(C)c2c(=N)n1-c1ccc(OC)cc1` gave HCMV antiviral 16, Pf growth 48h inconclusive, HCV inh 11µM*, SARS PLP yeast 21%, Pf growth 96h 32% and Sm TGR inh 1%.
Screening NC(=O)c1c(NC(=O)CSc2nnc(-c3ccco3)n2-c2ccccc2)sc2c1CCC2 returned HCMV antiviral -1, Pf growth 48h 0%, HCV inh -16%, SARS PLP yeast 9%, Pf growth 96h 11% and Sm TGR inh 22µM*.
